Values joined by “and” are separate entries in the source; they are usually repeats but may differ in a detail not shown here. Equal entries are not always repeated. Screen size: about 5,500 compounds; about 2,000 (36%) were called active. Another 18% or so got no clear call; they are omitted. Rule as the data show it: active = normalized growth mostly below about 0.91 (no sharp cut-off); inconclusive = no clear call, values can overlap the other calls; inactive = mostly above about 0.92. Some of the results follow.
Assay: chemical genetic growth profiling, strain panel (AID 1159580);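 also: tested at 20 µM; growth read once vehicle control cultures reached saturation at 30 °C; 1 = growth at the plate median or of vehicle wells; lower values mean less growth of the strain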
Conditions: growth OD
[1] = S. cerevisiae deletion strains, locus YGR229C, strain SMI1, stronger effect = lower value
[2] = S. cerevisiae deletion strains, locus YJR075W, strain HOC1, stronger effect = lower value
[3] = S. cerevisiae deletion strains, locus YNL128W, strain TEP1, stronger effect = lower value

Measured: normalized growth

O=C(O)C1CN(CCCP(=O)(O)O)CCN1 (stereo not given)
inactive: S. cerevisiae deletion strains, locus YAL040C, strain CLN3, stronger effect = lower value 0.977 | S. cerevisiae deletion strains, locus YCL061C, strain MRC1 (second series), stronger effect = lower value 0.994 | S. cerevisiae deletion strains, locus YDR363W, strain ESC2, stronger effect = lower value 0.965 | S. cerevisiae deletion strains, locus YER002W, strain NOP16, stronger effect = lower value 0.975 | S. cerevisiae deletion strains, locus YGR078C, strain PAC10, stronger effect = lower value 0.966 | [1] 0.967 | [2] 0.987 | [3] 1.02 | S. cerevisiae deletion strains, locus YNL175C, strain NOP13, stronger effect = lower value 0.974 | S. cerevisiae deletion strains, locus YNL197C, strain WHI3, stronger effect = lower value 0.99 | S. cerevisiae deletion strains, locus YNL224C, strain SQS1, stronger effect = lower value 0.991 | S. cerevisiae deletion strains, locus YOR083W, strain WHI5 (second series), stronger effect = lower value 1.04 | S. cerevisiae deletion strains, locus YPL055C, strain LGE1, stronger effect = lower value 0.951 | S. cerevisiae deletion strains, locus YPL241C, strain CIN2, stronger effect = lower value 0.984

COc1cccc(-c2cc(=O)c3cc(OC)ccc3o2)c1
active: S. cerevisiae deletion strains, locus YBR021W, strain FUR4, stronger effect = lower value 0.816 | S. cerevisiae deletion strains, locus YCL029C, strain bik1, stronger effect = lower value 1.1 [resistant] | S. cerevisiae deletion strains, locus YDR101C, strain arx1, stronger effect = lower value 1.13 [resistant] | S. cerevisiae deletion strains, locus YDR502C, strain sam2, stronger effect = lower value 1.14 [resistant] | S. cerevisiae deletion strains, locus YHR094C, strain hxt1, stronger effect = lower value 1.18 [resistant] | S. cerevisiae deletion strains, locus YHR200W, strain rpn10, stronger effect = lower value 1.14 [resistant] | S. cerevisiae deletion strains, locus YIR030C, strain dcg1, stronger effect = lower value 1.12 [resistant] | S. cerevisiae deletion strains, locus YJL168C, strain set2, stronger effect = lower value 1.1 [resistant] | S. cerevisiae deletion strains, locus YKL009W, strain mrt4, stronger effect = lower value 0.713 | S. cerevisiae deletion strains, locus YLR371W, strain rom2, stronger effect = lower value 1.11 [resistant] | S. cerevisiae deletion strains, locus YNL271C, strain bni1, stronger effect = lower value 1.17 [resistant] | S. cerevisiae deletion strains, locus YNL307C, strain MCK1, stronger effect = lower value 1.14 [resistant] | S. cerevisiae deletion strains, locus YOR136W, strain idh2, stronger effect = lower value 1.18 [resistant] | S. cerevisiae deletion strains, locus YOR184W, strain ser1, stronger effect = lower value 1.14 [resistant] | S. cerevisiae deletion strains, locus YOR316C, strain cot1, stronger effect = lower value 1.12 [resistant] | S. cerevisiae deletion strains, locus YPR119W, strain clb2, stronger effect = lower value 1.11 [resistant] | S. cerevisiae deletion strains, locus YPR167C, strain met16, stronger effect = lower value 1.08 [resistant]
inactive: S. cerevisiae deletion strains, locus YAL013W, strain DEP1, stronger effect = lower value 0.993 | S. cerevisiae deletion strains, locus YBR229C, strain ROT2, stronger effect = lower value 0.992 | S. cerevisiae deletion strains, locus YDL035C, strain GPR1, stronger effect = lower value 0.98 | S. cerevisiae deletion strains, locus YDL074C, strain BRE1, stronger effect = lower value 0.914 | S. cerevisiae deletion strains, locus YDL101C, strain DUN1, stronger effect = lower value 0.983 | S. cerevisiae deletion strains, locus YDL134C, strain PPH21, stronger effect = lower value 0.95 | S. cerevisiae deletion strains, locus YDL185W, strain tfp1, stronger effect = lower value 1.09 | S. cerevisiae deletion strains, locus YDL192W, strain arf1, stronger effect = lower value 1.04 | S. cerevisiae deletion strains, locus YDR150W, strain NUM1, stronger effect = lower value 1 | S. cerevisiae deletion strains, locus YDR162C, strain NBP2, stronger effect = lower value 0.968 | S. cerevisiae deletion strains, locus YDR318W, strain mcm21, stronger effect = lower value 1.05 | S. cerevisiae deletion strains, locus YDR388W, stronger effect = lower value 1.03 | S. cerevisiae deletion strains, locus YEL061C, strain CIN8, stronger effect = lower value 0.979 | S. cerevisiae deletion strains, locus YER155C, strain BEM2, stronger effect = lower value 1.07 | S. cerevisiae deletion strains, locus YER167W, strain BCK2, stronger effect = lower value 0.993 | S. cerevisiae deletion strains, locus YGL078C, strain dbp3, stronger effect = lower value 1.07 | S. cerevisiae deletion strains, locus YGL086W, strain mad1, stronger effect = lower value 1 | S. cerevisiae deletion strains, locus YGL248W, strain PDE1, stronger effect = lower value 0.944 | S. cerevisiae deletion strains, locus YGR135W, strain pre9, stronger effect = lower value 1.07 | [1] 0.858 | S. cerevisiae deletion strains, locus YGR252W, strain gcn5, stronger effect = lower value 0.981 | S. cerevisiae deletion strains, locus YHR030C, strain SLT2, stronger effect = lower value 0.958 and 0.966 | S. cerevisiae deletion strains, locus YHR079C, strain IRE1 (second series), stronger effect = lower value 0.987 | S. cerevisiae deletion strains, locus YHR079C, strain IRE1, stronger effect = lower value 0.967 | S. cerevisiae deletion strains, locus YHR129C, strain ARP1, stronger effect = lower value 0.98 | S. cerevisiae deletion strains, locus YIL066C, strain RNR3, stronger effect = lower value 0.94 | S. cerevisiae deletion strains, locus YIL073C, strain SPO22, stronger effect = lower value 0.945 | S. cerevisiae deletion strains, locus YIL125W, strain kgd1, stronger effect = lower value 1.05 | S. cerevisiae deletion strains, locus YJL095W, strain BCK1, stronger effect = lower value 0.857 and 0.963 | S. cerevisiae deletion strains, locus YJL134W, strain LCB3, stronger effect = lower value 1.01 | S. cerevisiae deletion strains, locus YJL187C, strain SWE1 (second series), stronger effect = lower value 0.954 | S. cerevisiae deletion strains, locus YJR043C, strain POL32, stronger effect = lower value 0.93 | S. cerevisiae deletion strains, locus YJR066W, strain TOR1, stronger effect = lower value 0.916 | [2] 0.959 | S. cerevisiae deletion strains, locus YKL068W, stronger effect = lower value 1.02 | S. cerevisiae deletion strains, locus YKL085W, strain MDH1 (second series), stronger effect = lower value 1.03 | S. cerevisiae deletion strains, locus YKL085W, strain MDH1, stronger effect = lower value 1.03 | S. cerevisiae deletion strains, locus YKL190W, strain CNB1, stronger effect = lower value 1.01 | S. cerevisiae deletion strains, locus YKR001C, strain vps1, stronger effect = lower value 0.998 | S. cerevisiae deletion strains, locus YLR039C, strain RIC1, stronger effect = lower value 0.995 | S. cerevisiae deletion strains, locus YLR058C, strain SHM2, stronger effect = lower value 0.968 | S. cerevisiae deletion strains, locus YLR102C, strain apc9, stronger effect = lower value 1.03 | S. cerevisiae deletion strains, locus YLR113W, strain HOG1, stronger effect = lower value 0.983 | S. cerevisiae deletion strains, locus YLR262C, strain YPT6, stronger effect = lower value 1.06 | S. cerevisiae deletion strains, locus YLR268W, strain sec22, stronger effect = lower value 1.07 | S. cerevisiae deletion strains, locus YLR330W, strain CHS5, stronger effect = lower value 0.952 | S. cerevisiae deletion strains, locus YLR342W, strain FKS1 (second series), stronger effect = lower value 0.891 | S. cerevisiae deletion strains, locus YLR418C, strain cdc73, stronger effect = lower value 0.895 | S. cerevisiae deletion strains, locus YML016C, strain PPZ1, stronger effect = lower value 0.987 | S. cerevisiae deletion strains, locus YML032C, strain rad52, stronger effect = lower value 0.934 | S. cerevisiae deletion strains, locus YML124C, strain tub3, stronger effect = lower value 1.04 | S. cerevisiae deletion strains, locus YMR078C, strain ctf18, stronger effect = lower value 1.06 | S. cerevisiae deletion strains, locus YMR223W, strain ubp8, stronger effect = lower value 1.09 | S. cerevisiae deletion strains, locus YMR263W, strain SAP30, stronger effect = lower value 0.935 | S. cerevisiae deletion strains, locus YMR307W, strain GAS1, stronger effect = lower value 0.969 | S. cerevisiae deletion strains, locus YNL067W, strain RPL9B, stronger effect = lower value 0.946 | [3] 0.99 | S. cerevisiae deletion strains, locus YNL183C, strain NPR1, stronger effect = lower value 0.96 | S. cerevisiae deletion strains, locus YNL233W, strain BNI4, stronger effect = lower value 0.889 | S. cerevisiae deletion strains, locus YNL250W, strain rad50, stronger effect = lower value 1.05 | S. cerevisiae deletion strains, locus YNL298W, strain CLA4, stronger effect = lower value 0.992 | S. cerevisiae deletion strains, locus YNL322C, strain KRE1, stronger effect = lower value 0.999 | S. cerevisiae deletion strains, locus YNR052C, strain pop2, stronger effect = lower value 1.03 | S. cerevisiae deletion strains, locus YOL006C, strain TOP1, stronger effect = lower value 0.723 | S. cerevisiae deletion strains, locus YOL012C, strain htz1 0.822 | S. cerevisiae deletion strains, locus YOL147C, strain pex11, stronger effect = lower value 0.969 | S. cerevisiae deletion strains, locus YOR061W, strain CKA2, stronger effect = lower value 1 | S. cerevisiae deletion strains, locus YOR069W, strain VPS5, stronger effect = lower value 1 | S. cerevisiae deletion strains, locus YOR231W, strain MKK1, stronger effect = lower value 0.977 | S. cerevisiae deletion strains, locus YPL256C, strain CLN2, stronger effect = lower value 0.982 | S. cerevisiae deletion strains, locus YPR141C, strain kar3, stronger effect = lower value 1.07 | S. cerevisiae deletion strains, locus YPR163C, strain tif3, stronger effect = lower value 1.07 | S. cerevisiae deletion strains, strain wtn01, stronger effect = lower value 1.09 | S. cerevisiae strains, strain wild type, stronger effect = lower value 0.972

From PubChem BioAssay AID1159580 (chemical genetic matrix, 2015)
